Results on 38 molecules are retold here after PubChem BioAssay (NCI).

About 83,000 compounds went through this panel and 20% of them were active in at least one assay; those are over-represented in the sample as a whole.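 Results are percent growth after 48 hours of single-concentration exposure. 100 means growth as in untreated cells, lower positive values show inhibition; negative values down to -100 show cell death.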 Unmarked numbers belong to inactive results. Calls of active or inactive are those of the source. The calls were made as follows: active = growth percent below 10; inactive = the rest.

For the assay, the system named is SN12C renal. The assay is described as follows: NCI-60 one-dose screen, 48 h (100 = growth as untreated, 0 = no growth, -100 = all killed). Particulars: 10 µM unless noted.
`COc1cnc2c(c1)C(=O)c1c-2n(CCCN2CCNCC2)c(=O)c2cc(Cl)ccc12`: the growth is 16.5%.

In the case of `c1coc(CNc2c3ccccc3nc3ccccc23)c1`, the growth is 53.5%.

As to `Cn1cnc([N+](=O)[O-])c1S(=O)(=O)Oc1ccccc1`, the growth was 99.2%.

As for `O=c1c2cc(Br)cc(Br)c2nc(-c2ccc(Cl)cc2)n1/N=C\c1ccccc1F`, the growth was 58.2%.

`CC1=CC(=O)OC1C/C=C(\C)CCC1[C@@]2(C)CCC[C@@](C)(C(=O)O)C2CC[C@@]1(C)O` (stereo partly drawn): the growth is 41%.

For the molecule `Cn1cnc([N+](=O)[O-])c1S(=O)(=O)Oc1cccc2ccccc12`, the growth was 79.2%.

Regarding `COc1ccccc1CNCCCN1C(=O)c2ccc3c4c(ccc(c24)C1=O)C(=O)N(CCCOCCCCOCCCN)C3=O`, the growth was -87.5% (active).

As for `COc1cc(NCC(O)CN(CC(C)C)CC(C)C)c2ncccc2c1` (stereo not drawn), the growth was 84.6%.

As to `CC(C)(CCc1ccccn1)C(=O)CCCc1ccccn1`, the growth is 94.8%.

As for `COc1cccc(-c2nc3sccn3c2-c2ccnc(NCCN3CCCN(C)S3(=O)=O)n2)c1`, the growth is 64.7%.

With `Cc1ccc(NC(=O)c2sc3nc4c(cc3c2N)C(=O)CCC4)cc1Cl`, the growth is 119%.

Take `COc1ccc(NC(=O)c2sc3c(=O)[nH]c(C(F)(F)F)nc3c2C)cc1`: the growth is 99.8%.

As for `CCC1=CC2CN(C1)Cc1c([nH]c3ccccc13)[C@@](C(=O)OC)(c1cc3c(cc1OC)N(C)[C@H]1[C@@](O)(C(=O)OC)[C@H](OC(C)=O)[C@]4(CC)C=CCN5CC[C@]31[C@@H]54)C2` (stereo partly drawn), the growth is 36.9%.

Consider `CN1C2CCC1/C(=C\c1ccc(Cl)cc1)C(=O)/C2=C/c1ccc(Cl)cc1`, for which the growth is 63.2%.

Take `CC(C)[C@@]12C[C@@H](OC(=O)[C@H]3CO3)[C@@](C)(O1)[C@@H]1CC[C@@H](C)[C@H]1[C@@H]2OC(=O)/C=C/c1ccccc1`: the growth is 52.5%.

Turning to `OCCN(CCO)c1ccc2ccccc2c1`, the growth was 94.2%.

With `O=C(NCCN1CCCC1)n1cc(-c2ccncc2)c(-c2cc(O)cc(Cl)c2)n1`, the growth was 82.5%.

Consider `CC1=C(/C=C/C(C)=C/C=C(C(=O)O)\C(C)=C\C(=O)O)C(C)(C)CCC1`, for which the growth is 92%.

On to `O=C1/C=C/[C@@H](O)[C@@H]2C[C@@H](O)C[C@H]2/C=C/CCC[C@H]([C@@H](O)CO)O1`, for which the growth was 102%.

Turning to `O=C1C(Cl)=C(Nc2cccc3ccccc23)C(=O)c2ccccc21`, the growth was 80.1%.

Consider `Cc1ccc2c(C)c3c(ccc4ccccc43)c[n+]2c1`, for which the growth was 26.3%.

On to `Nc1c(C(=O)C[C@@H](N)CO)ccc2c1C(=O)CCO2`, for which the growth is 32.7%.

Consider `COc1ccc2c(c1)sc1nc(-c3ccccc3)c(-c3cccc4ccccc34)n12`, for which the growth was 44.7%.

As to `CCOc1cc(/C=N\NC(=O)C[N+](C)(C)C)ccc1O`, the growth is 109%.

For the molecule `C=C1C(=O)O[C@H]2[C@H]1CC/C(COC(=O)NCc1cn(C)c3ccccc13)=C\CC[C@@]1(C)O[C@@H]21`, the growth was 2.93% (active).

As for `CCCCCCCC/C=C/CCCCCCCC1=NC(C)(C)CN1C(C)C`, the growth is 16.8%.

Turning to `Clc1ccc(-c2nc(-c3cccs3)no2)cc1`, the growth was 100%.

As to `C=CCOC(=O)C1=C(C)NC2=C(C(=O)CC(C)(C)C2)C1c1ccc(OC)cc1` (stereo not drawn), the growth is 106%.

On to `COc1ccc(/C=C(\C#N)c2cc(OC)c(OC)c(OC)c2)cc1`, for which the growth was 27.9%.

In the case of `CCOC(=O)C#Cc1c(C(=O)OCC)nnn1[C@@H]1O[C@H](COC(C)=O)[C@@H](OC(C)=O)[C@H]1OC(C)=O`, the growth is 88.5%.

Regarding `CCOC(=O)c1ccc(NC(=O)CSC(N)=O)cc1`, the growth was 107%.

Regarding `COc1cc(-c2nc(-c3ccc(-c4nc5ccc(F)cc5[nH]4)cc3)no2)cc(OC)c1OC`, the growth is 66.1%.

As to `Nc1ccc(C2=NNC(=O)Cc3cc4c(cc32)OCCO4)cc1Cl`, the growth was 61.1%.

With `COc1cc(/C=C2\CN(C(=O)OC(C)(C)C)C/C(=C\c3ccc(O)c(OC)c3)C2=O)ccc1O`, the growth was 88.9%.

`CCN1C(=O)N(CC)C2C1N=C(SC)N2/N=C/C=C/c1ccccc1OC` (stereo not drawn): the growth was 26.5%.

In the case of `N#CCCn1cnc2c(N)ncnc21`, the growth was 94.2%.

`COc1ccc(C2c3cccn3-c3ccccc3N2C(C)=O)cc1` (stereo not drawn): the growth is 99.8%.

As for `COc1ccccc1/C=C/C(=O)CCC(=O)O`, the growth was 100%.
